From PubChem BioAssay (EPA / NIEHS) come the findings set out here.

Calls of active or inactive are those of the source. Rule for the calls: active = hit-call score of the fitted dose curve at least 0.9, where 1 is the maximum; inactive = score below 0.9.

Details in all cases: mRNA level, 48 h; actives raise or lower the signal
Read-out in assay [1]: Bcl-2 (BID) gene, BID (gene 637)
Kind of assay: LTEA_HepaRG_BID: Life Technologies and Expression Analysis (LTEA) Assay for Bcl-2 (BID) gene using HepaRG (AID 2283476). A digest of the protocol:
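Gene expression by qRT-PCR in HepaRG cells after 48 h exposure, duplicate wells, eight half-log concentrations topping at 100 uM in 0.5% DMSO. Normalized to ACTB, GAPDH, POLR2A; bidirectional fitting relative to DMSO.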

Read-out in a further assay: Caspase-3 (Homo sapiens) (UniProt P42574)
Kind of assay: LTEA_HepaRG_CASP3: Life Technologies and Expression Analysis (LTEA) Assay for cysteine-aspartic acid protease (CASP3) using HepaRG (AID 2283477). The method, boiled down:
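In HepaRG liver cells dosed for 48 h at up to 100 uM (eight-point, duplicate), CASP3 expression changes are scored by qRT-PCR. Activity is fitted in both directions with 0.5% DMSO as baseline.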

Read-out in assay [2]: Cytochrome P450 (CYP24A1), CYP24A1 (gene 1591)
Description: LTEA_HepaRG_CYP24A1: Life Technologies and Expression Analysis (LTEA) Assay for Cytochrome P450 (CYP24A1) using HepaRG (AID 2283478). The method, boiled down: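 Human liver HepaRG cultures receive each chemical for 48 h across an eight-point half-log series topping at 100 uM in 0.5% DMSO. Induction or suppression of CYP24A1 mRNA is scored relative to vehicle after housekeeping-gene normalization.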

Read-out in assay [3]: Cytochrome P450 (CYP1A2), CYP1A2 (gene 1544)
Description: LTEA_HepaRG_CYP1A2: Life Technologies and Expression Analysis (LTEA) Assay for Cytochrome P450 (CYP1A2) using HepaRG (AID 2283479).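 For AC50: TaqMan qRT-PCR transcript level normalized to ACTB GAPDH and POLR2A.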 The method, boiled down: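 Assesses CYP1A2 mRNA in human HepaRG liver cells after 48 h chemical exposure at up to 100 uM. Values come from qRT-PCR with bidirectional curve fitting relative to DMSO.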

Read-out in assay [4]: cysteine-aspartic acid protease (CASP8), CASP8 (gene 841)
Description: LTEA_HepaRG_CASP8: Life Technologies and Expression Analysis (LTEA) Assay for cysteine-aspartic acid protease (CASP8) using HepaRG (AID 2283480). The method, boiled down: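 Differentiated HepaRG cells in serum-free induction medium, 48 h exposure, eight-point half-log series from 100 uM in 0.5% DMSO, duplicates. CASP8 mRNA by qRT-PCR, normalized to ACTB, GAPDH, POLR2A; bidirectional fit versus DMSO.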

Read-out in assay [5]: Cytochrome P450 (CYP2B6), CYP2B6 (gene 1555)
Kind of assay: LTEA_HepaRG_CYP2B6: Life Technologies and Expression Analysis (LTEA) Assay for Cytochrome P450 (CYP2B6) using HepaRG (AID 2283481). The method, boiled down:
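Using 48 h treatment of HepaRG cells in serum-free induction medium, concentrations spanned half-log steps from 100 uM in 0.5% DMSO vehicle. CYP2B6 mRNA induction or loss is scored by qRT-PCR against DMSO.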

Read-out in assay [6]: Cytochrome P450 2C19 (Homo sapiens) (UniProt P33261)
Kind of assay: LTEA_HepaRG_CYP2C19: Life Technologies and Expression Analysis (LTEA) Assay for CYP2C19 using HepaRG (AID 2283482). A digest of the protocol: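 Human HepaRG liver cells received test chemicals for 48 h (highest 100 uM, half-log dilutions in 0.5% DMSO). CYP2C19 mRNA induction or loss is read by multiplexed qRT-PCR and fitted in both directions versus vehicle.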

Read-out in a further assay: CYP2C8 (gene 1558)
Kind of assay: LTEA_HepaRG_CYP2C8: Life Technologies and Expression Analysis (LTEA) Assay for CYP2C8 using HepaRG (AID 2283483). A digest of the protocol: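 Differentiated HepaRG cells in serum-free induction medium exposed 48 h in duplicate to 8 half-log concentrations from 100 uM in 0.5% DMSO. CYP2C8 mRNA by qRT-PCR normalized to ACTB, GAPDH, POLR2A; bidirectional fit versus DMSO.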

Read-out in the next assay: CYP2C9 (gene 1559)
Description: LTEA_HepaRG_CYP2C9: Life Technologies and Expression Analysis (LTEA) Assay for CYP2C9 using HepaRG (AID 2283484). A digest of the protocol: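 Differentiated human HepaRG cells in serum-free induction medium were exposed 48 h to chemicals in 8-point half-log series from 100 uM (0.5% DMSO), in duplicate. CYP2C9 mRNA was measured by qRT-PCR, normalized to ACTB/GAPDH/POLR2A, with bidirectional fitting versus DMSO.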

Read-out in another assay: CYP2E1 (gene 1571)
Description: LTEA_HepaRG_CYP2E1: Life Technologies and Expression Analysis (LTEA) Assay for CYP2E1 using HepaRG (AID 2283485). The method, boiled down:
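HepaRG cells, plated 48 h, then exposed 48 h in serum-free induction medium to eight half-log concentrations from 100 uM in 0.5% DMSO, duplicate. CYP2E1 mRNA by qRT-PCR, normalized to ACTB/GAPDH/POLR2A; bidirectional fit versus DMSO.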

Chain of Cytochrome P450 2C19 (Homo sapiens) (P33261 whole entry, looked up): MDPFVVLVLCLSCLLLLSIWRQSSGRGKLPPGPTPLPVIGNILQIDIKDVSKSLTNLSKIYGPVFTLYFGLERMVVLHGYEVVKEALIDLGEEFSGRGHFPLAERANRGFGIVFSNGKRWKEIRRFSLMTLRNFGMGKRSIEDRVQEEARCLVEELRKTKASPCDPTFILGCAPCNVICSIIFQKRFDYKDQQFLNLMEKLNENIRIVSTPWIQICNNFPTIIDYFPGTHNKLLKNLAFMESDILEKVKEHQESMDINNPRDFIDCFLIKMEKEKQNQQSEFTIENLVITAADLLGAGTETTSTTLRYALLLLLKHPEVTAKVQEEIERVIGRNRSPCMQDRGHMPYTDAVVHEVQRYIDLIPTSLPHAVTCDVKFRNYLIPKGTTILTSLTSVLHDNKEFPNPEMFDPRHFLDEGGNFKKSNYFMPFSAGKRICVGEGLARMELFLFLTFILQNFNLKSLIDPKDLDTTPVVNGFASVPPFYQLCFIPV
Chain of Caspase-3 (Homo sapiens) (P42574 whole entry, looked up): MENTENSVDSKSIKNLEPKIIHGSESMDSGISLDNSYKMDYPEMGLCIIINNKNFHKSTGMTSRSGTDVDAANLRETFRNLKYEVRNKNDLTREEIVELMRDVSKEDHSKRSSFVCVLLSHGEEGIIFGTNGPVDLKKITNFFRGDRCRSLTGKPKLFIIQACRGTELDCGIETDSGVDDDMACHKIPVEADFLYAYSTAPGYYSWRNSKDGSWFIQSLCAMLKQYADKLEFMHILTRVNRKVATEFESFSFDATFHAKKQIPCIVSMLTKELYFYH

As to `C=CCc1ccc(O)c(OC)c1`, the outcome (in assay [1]; with Caspase-3 (Homo sapiens); in assay [2]; in [3]; in assay [4]; in assay [5]) was inactive. Also, the compound was classed as inactive (in assay [6]; with CYP2C8 (gene 1558); in the assay with CYP2C9 (gene 1559); in the assay with CYP2E1 (gene 1571)).

Broadly, the AC50 is the midpoint of the concentration-response curve, whichever way the signal moves. For `Cc1nc(C)nc(N2C[C@@H](C)N(c3ccnc([C@@H](C)O)n3)[C@@H](C)C2)n1`, the result (in assay [1]; in the assay with Caspase-3 (Homo sapiens); in assay [2]; in [3]; in assay [4]; in assay [5]) was inactive. Moreover, the compound was classed as inactive (in assay [6]; in the assay with CYP2C8 (gene 1558); with CYP2E1 (gene 1571)). Besides, the AC50 with CYP2C9 (gene 1559) is 25 µM (active).

In the case of `O=C(O)CCCCC(=O)O`, the outcome in assay [1], in assay [2], in [3], in assay [4], in [5] and in assay [6] was inactive. The call with CYP2C8 (gene 1558), with CYP2C9 (gene 1559) and with CYP2E1 (gene 1571) was inactive.

With `Cc1ccc(N(C)C)cc1`, the compound was classed as inactive (in [1]; with Caspase-3 (Homo sapiens); in assay [2]; in [4]; in assay [6]; with CYP2C8 (gene 1558)). Further, the compound was called inactive with CYP2C9 (gene 1559) and with CYP2E1 (gene 1571). Moreover, the results for the AC50 in assay [3] and in [5] were 23.9 µM (active) and 50 µM (active), respectively.

Consider `Cc1cc(=O)[nH]c(=S)[nH]1`, for which the result (in [1]; in the assay with Caspase-3 (Homo sapiens); in assay [2]; in [4]; in assay [5]; in assay [6]) was inactive. Moreover, the compound was classed as inactive with CYP2C8 (gene 1558), with CYP2C9 (gene 1559) and with CYP2E1 (gene 1571). Also, in [3], the AC50 is 50 µM (active).

As to `CN1CCCC1=O`, the compound was called inactive (in [1]; in the assay with Caspase-3 (Homo sapiens); in [2]; in [4]; in assay [5]; in assay [6]). For the same compound, the call with CYP2C8 (gene 1558) and in the assay with CYP2E1 (gene 1571) was inactive. For the same compound, in assay [3], the AC50 is 31.5 µM (active).

In the case of `CC(C)(C)c1cc(O)c(C(C)(C)C)cc1O`, the AC50 in [1] was 84.3 µM (active); with Caspase-3 (Homo sapiens), 79.4 µM (active); in assay [4], 81.1 µM (active).

Regarding `CCOc1ccc2c(c1)C(C)=CC(C)(C)N2`, the compound was classed as inactive (in assay [1]; in the assay with Caspase-3 (Homo sapiens); in assay [2]; in [4]; with CYP2C8 (gene 1558); with CYP2C9 (gene 1559)). For the same compound, the AC50 was 13 µM (active) in [3], 0.551 µM (active) in assay [5] and 30 µM (active) in the assay with CYP2E1 (gene 1571).

With `CCCCCCCCCCCC(=O)OC`, the result (in [1]; with Caspase-3 (Homo sapiens); in assay [2]; in [4]; in assay [5]; in assay [6]) was inactive. Also, the call in the assay with CYP2C8 (gene 1558), with CYP2C9 (gene 1559) and with CYP2E1 (gene 1571) was inactive. Moreover, the AC50 in assay [3] was 66.9 µM (active).

Turning to `Cc1cccc(C)c1O`, the outcome in assay [1], in assay [2], in [3], in [4], in assay [5] and in assay [6] was inactive. Also, the compound was called inactive with CYP2C8 (gene 1558), with CYP2C9 (gene 1559) and in the assay with CYP2E1 (gene 1571).

Consider `COC(=O)c1ccc(O)cc1`, for which the outcome (in assay [1]; in the assay with Caspase-3 (Homo sapiens); in assay [2]; in assay [3]; in assay [4]; in [5]) was inactive. The compound was classed as inactive (in assay [6]; with CYP2C8 (gene 1558); with CYP2C9 (gene 1559); with CYP2E1 (gene 1571)).

`Nc1nc(N)c2nc(CNc3ccc(C(=O)N[C@@H](CCC(=O)O)C(=O)O)cc3)cnc2n1`: the call (in [1]; in [2]; in [4]; in [5]; in [6]; in the assay with CYP2C8 (gene 1558)) was inactive. For the same compound, in the assay with CYP2C9 (gene 1559), the call was inactive. The AC50 in assay [3] is 0.0998 µM (active); with CYP2E1 (gene 1571) it was 0.098 µM (active).
